Parameters in all cases: scale not given: direction of the effect not stated beside the values
Experiment [1] has as its target Protein translocase subunit SecA (Escherichia coli (strain K12)) (UniProt P10408). The experiment is described as follows: Assay to Identify E. coli SecA ATPase Inhibitors. The experiment is classed as functional. Particulars: 30 µM.
Experiment [2] has as its target T1, Ubiquitin-activating enzyme e1, putative (Leishmania donovani (strain BPK282A1)) (UniProt E9BSI1).
T1 sequence (whole entry): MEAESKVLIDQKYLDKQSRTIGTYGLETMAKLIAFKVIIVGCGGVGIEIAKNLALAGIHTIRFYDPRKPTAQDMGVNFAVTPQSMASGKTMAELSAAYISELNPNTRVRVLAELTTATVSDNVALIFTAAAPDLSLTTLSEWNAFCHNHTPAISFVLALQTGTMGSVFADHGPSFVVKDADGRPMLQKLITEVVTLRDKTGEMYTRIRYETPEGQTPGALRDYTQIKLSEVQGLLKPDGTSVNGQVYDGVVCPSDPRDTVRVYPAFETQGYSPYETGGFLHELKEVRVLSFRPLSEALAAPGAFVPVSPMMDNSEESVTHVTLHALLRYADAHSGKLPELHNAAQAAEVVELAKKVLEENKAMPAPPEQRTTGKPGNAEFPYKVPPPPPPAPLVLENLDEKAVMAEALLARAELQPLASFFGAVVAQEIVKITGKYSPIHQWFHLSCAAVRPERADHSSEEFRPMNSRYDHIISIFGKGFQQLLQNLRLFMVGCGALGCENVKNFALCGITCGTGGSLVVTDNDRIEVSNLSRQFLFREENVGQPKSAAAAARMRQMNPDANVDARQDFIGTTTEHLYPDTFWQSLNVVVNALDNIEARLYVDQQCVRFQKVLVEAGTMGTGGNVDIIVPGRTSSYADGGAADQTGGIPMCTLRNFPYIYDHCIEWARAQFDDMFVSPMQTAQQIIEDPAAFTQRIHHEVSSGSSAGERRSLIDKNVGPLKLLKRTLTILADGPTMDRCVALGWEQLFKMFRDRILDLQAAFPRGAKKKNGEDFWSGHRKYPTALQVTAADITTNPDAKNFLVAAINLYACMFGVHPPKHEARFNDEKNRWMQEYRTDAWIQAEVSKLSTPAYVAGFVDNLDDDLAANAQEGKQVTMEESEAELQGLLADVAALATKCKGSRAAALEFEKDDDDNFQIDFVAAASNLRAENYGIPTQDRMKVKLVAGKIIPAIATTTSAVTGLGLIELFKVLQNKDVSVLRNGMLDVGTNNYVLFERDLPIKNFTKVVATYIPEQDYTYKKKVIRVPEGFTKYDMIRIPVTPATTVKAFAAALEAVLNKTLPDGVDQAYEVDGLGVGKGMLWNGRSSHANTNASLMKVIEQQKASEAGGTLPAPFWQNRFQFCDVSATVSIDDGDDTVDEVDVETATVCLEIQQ
As to the kind of experiment: Leishmania donovani Ubiquitin Activating Enzyme (LdE1). The experiment is classed as functional. Particulars: 30 µM.

The target of experiment [3] is AMP-activated protein kinase, AMPK (Homo sapiens) (UniProt P54646+O43741+P54619+Q9UGJ0+Q9Y478+Q13131+Q9UGI9). As to the kind of experiment: AMP-dependent Kinase enzyme assay. An in vitro enzyme assay that detects ADP turnover that is directly proportional to AMPK activity. This uses naive AMPK that is activated during the assay with MK-8722. To be noted: 30 µM. In kind it is functional.

The target in experiment [4] is Sialic acid-binding Ig-like lectin 9 (Homo sapiens) (UniProt Q9Y336). As to the kind of experiment: Hs-Siglec9 ALPHAscreen SOP 20170721. To be noted: 10 µM. For orientation: Bead proximity is the source of the signal in Alpha formats.
Another experiment deals with Trypanosoma cruzi. The experiment is described as follows: Trypanosoma cruzi phosphomannomutase and mannose-1-phosphate guanylyltransferase assay. The experiment is classed as functional. To be noted: 10 µM.
Experiment [5] addresses T2, Arginase-2, mitochondrial (Homo sapiens) (UniProt P78540).
T2 sequence (whole entry): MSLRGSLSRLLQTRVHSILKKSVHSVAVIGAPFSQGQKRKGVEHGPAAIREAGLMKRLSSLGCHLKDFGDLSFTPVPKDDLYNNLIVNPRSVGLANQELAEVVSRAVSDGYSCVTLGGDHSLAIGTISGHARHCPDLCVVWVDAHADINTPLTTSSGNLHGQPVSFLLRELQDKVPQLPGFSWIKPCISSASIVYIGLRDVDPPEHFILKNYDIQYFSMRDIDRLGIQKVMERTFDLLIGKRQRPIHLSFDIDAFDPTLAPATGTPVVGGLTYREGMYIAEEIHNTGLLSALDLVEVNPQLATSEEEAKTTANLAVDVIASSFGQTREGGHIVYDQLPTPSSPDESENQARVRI
As to the kind of experiment: in vitro enzyme assay to detect the production of urea directly proportional to the activity of Arginase II. Further: in the data most compounds retested in dose-response had high values. The experiment is classed as functional. Particulars: 33.3 µM.

The target in experiment [6] is T3, Proteasome subunit beta (Trypanosoma cruzi) (UniProt O96673).
T3 sequence (whole entry): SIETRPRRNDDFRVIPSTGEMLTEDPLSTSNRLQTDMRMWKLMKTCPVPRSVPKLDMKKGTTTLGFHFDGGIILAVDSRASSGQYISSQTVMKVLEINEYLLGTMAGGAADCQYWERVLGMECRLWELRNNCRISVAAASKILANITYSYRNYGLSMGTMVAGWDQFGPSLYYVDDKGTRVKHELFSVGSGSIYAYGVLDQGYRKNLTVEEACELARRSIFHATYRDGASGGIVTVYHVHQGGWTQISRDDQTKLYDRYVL
As to the kind of experiment: Trypanosoma cruzi proteasome chymotrypsin-like activity (TcProtChymo) assay. Further: in the data most compounds retested in dose-response had high values. To be noted: 9.37 µM. The experiment is classed as functional.

Another experiment is filed under the species Homo sapiens. The experiment is described as follows: To identify inhibition of the IFN signalling (Jak-Stat) pathway via expression of an eGFP reporter gene under the control of an IFN-stimulated response element (ISRE) containing MxA promoter. In kind it is functional. Particulars: 30 µM. On the technique in general: A reporter such as luciferase makes a cellular process visible.

In experiment [7] the target is T4, Tyrosyl-tRNA synthetase, putative (Trypanosoma cruzi (strain CL Brener)) (UniProt Q4DSP6).
T4 sequence (whole entry): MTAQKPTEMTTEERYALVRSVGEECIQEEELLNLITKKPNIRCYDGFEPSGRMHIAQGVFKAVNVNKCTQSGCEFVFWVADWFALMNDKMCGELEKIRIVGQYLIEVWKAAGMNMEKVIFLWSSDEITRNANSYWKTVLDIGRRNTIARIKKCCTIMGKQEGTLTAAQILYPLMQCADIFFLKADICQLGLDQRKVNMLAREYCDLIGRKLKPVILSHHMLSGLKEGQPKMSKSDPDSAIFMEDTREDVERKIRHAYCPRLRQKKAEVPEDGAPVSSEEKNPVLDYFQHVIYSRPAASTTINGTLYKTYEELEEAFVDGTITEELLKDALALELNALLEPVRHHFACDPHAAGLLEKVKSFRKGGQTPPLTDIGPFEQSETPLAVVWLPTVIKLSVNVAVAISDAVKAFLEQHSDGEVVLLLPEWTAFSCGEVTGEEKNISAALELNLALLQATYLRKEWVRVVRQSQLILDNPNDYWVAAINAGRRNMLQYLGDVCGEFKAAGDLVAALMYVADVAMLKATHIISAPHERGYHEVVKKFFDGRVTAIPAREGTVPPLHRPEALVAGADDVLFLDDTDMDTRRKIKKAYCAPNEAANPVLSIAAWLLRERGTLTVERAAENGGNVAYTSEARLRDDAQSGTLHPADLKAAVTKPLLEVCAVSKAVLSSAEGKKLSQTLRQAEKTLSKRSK
As to the kind of experiment: Trypanosoma cruzi tyrosyl tRNA synthetase (TcYRS) _High Tyrosine SOP. Further: in the data most compounds retested in dose-response had high values. To be noted: 30 µM. The experiment is classed as functional.

The target in experiment [8] is T4, Tyrosyl-tRNA synthetase, putative (Trypanosoma cruzi (strain CL Brener)). As to the kind of experiment: Trypanosoma cruzi tyrosyl tRNA synthetase (TcYRS) SOP. In kind it is functional. To be noted: 30 µM.
Experiment [9] deals with Chromo domain-containing protein 1 (Saccharomyces cerevisiae (strain ATCC 204508 / S288c) (Baker's yeast)) (UniProt P32657). As to the kind of experiment: ScCHD-1 Enzyme Inhibition Assay. Further: in the data most compounds retested in dose-response had high values. To be noted: 30 µM. The experiment is classed as functional.

SMILES strings stand for the structures. For some of these results: Results with a measured potency or affinity are listed apart.

Chain of Sialic acid-binding Ig-like lectin 9 (Homo sapiens) (Q9Y336 whole entry): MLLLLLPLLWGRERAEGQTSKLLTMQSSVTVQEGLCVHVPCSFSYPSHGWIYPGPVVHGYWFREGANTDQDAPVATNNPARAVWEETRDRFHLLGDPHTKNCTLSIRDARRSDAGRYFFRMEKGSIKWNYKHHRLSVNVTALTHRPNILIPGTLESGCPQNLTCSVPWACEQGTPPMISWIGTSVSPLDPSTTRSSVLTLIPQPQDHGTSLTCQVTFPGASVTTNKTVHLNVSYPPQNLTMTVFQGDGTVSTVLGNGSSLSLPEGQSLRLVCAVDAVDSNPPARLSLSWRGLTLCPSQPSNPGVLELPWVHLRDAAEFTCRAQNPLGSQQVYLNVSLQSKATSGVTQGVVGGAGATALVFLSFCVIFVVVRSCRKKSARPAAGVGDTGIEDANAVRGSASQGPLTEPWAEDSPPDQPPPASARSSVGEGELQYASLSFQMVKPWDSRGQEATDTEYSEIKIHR
Chain of Chromo domain-containing protein 1 (Saccharomyces cerevisiae (strain ATCC 204508 / S288c) (Baker's yeast)) (P32657 whole entry, the tested form may be a part): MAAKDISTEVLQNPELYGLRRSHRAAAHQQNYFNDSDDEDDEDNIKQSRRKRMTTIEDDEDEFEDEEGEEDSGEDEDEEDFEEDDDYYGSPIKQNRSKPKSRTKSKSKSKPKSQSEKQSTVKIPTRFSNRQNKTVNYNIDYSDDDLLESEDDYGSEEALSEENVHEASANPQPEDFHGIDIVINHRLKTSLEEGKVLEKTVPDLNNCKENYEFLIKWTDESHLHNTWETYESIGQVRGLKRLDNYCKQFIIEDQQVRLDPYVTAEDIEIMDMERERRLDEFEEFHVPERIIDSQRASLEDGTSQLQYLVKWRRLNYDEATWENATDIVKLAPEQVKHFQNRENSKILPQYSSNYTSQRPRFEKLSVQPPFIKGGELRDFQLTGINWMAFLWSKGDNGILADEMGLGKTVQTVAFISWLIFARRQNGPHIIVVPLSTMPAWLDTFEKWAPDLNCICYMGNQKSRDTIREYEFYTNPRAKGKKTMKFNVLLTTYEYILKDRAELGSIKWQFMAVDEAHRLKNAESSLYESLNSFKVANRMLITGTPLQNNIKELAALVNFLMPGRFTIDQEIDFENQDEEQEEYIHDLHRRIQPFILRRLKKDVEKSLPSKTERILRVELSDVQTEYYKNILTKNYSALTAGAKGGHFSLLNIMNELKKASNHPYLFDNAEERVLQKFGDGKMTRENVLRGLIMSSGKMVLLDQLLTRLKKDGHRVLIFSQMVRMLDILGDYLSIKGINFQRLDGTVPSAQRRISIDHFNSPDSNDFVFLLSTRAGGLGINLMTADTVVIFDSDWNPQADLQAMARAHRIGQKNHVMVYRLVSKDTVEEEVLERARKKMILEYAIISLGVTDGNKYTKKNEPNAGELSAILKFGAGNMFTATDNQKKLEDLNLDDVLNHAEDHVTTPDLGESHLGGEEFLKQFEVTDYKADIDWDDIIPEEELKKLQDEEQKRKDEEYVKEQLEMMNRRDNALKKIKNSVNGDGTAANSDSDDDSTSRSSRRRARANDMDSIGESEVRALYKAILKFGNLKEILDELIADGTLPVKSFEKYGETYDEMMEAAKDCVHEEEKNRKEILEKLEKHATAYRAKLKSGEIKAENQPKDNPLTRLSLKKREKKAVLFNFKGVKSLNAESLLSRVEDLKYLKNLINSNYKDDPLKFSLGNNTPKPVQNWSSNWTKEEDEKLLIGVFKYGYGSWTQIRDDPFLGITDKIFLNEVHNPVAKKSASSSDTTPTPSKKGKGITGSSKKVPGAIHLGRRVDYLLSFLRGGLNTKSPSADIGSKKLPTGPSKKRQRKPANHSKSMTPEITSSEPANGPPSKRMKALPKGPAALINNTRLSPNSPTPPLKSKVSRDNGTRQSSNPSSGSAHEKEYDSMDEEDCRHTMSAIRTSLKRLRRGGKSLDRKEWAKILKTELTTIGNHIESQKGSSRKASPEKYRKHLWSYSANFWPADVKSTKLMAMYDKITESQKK
Chain of Protein translocase subunit SecA (Escherichia coli (strain K12)) (P10408 whole entry): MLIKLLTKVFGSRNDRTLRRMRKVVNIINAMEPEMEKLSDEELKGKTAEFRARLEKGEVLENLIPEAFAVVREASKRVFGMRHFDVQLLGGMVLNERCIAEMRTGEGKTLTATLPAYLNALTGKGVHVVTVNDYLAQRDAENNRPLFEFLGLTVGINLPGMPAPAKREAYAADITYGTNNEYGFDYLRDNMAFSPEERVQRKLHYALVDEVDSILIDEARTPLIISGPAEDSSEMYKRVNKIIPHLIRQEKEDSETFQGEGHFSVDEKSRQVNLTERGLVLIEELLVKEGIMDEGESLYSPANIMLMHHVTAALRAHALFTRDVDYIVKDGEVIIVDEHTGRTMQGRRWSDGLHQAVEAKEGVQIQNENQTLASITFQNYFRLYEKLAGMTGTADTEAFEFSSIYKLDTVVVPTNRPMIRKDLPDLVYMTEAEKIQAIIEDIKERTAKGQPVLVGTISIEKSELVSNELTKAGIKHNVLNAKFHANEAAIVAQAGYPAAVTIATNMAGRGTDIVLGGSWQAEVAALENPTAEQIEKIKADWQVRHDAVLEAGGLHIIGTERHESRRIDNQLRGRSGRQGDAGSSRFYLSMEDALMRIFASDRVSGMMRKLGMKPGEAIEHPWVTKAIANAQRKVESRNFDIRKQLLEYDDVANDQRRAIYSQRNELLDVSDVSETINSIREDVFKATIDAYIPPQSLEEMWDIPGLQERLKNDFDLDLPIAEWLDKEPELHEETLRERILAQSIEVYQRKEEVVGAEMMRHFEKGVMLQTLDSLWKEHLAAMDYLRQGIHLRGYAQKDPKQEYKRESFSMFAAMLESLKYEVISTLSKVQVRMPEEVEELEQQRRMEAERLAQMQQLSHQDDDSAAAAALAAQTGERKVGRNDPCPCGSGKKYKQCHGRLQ

With `CC(C)(C)c1ccc(C2(C(=O)NCCS(N)(=O)=O)CC2)cc1`, the Percent Effect in [1] was -3.83%; in experiment [2], 10.4%; in [3] it was 1.16%; in experiment [4], 8.65%; with Trypanosoma cruzi it was 3.25%; in experiment [5] it was -422%. Moreover, the Percent Effect in experiment [6] was 8.98%; in the experiment listed under Homo sapiens, 10.7%; in experiment [7] it was 3.23%; in [8], 11.1%; in experiment [9] it was -4.35%.
With `CCOCCOC(C)C(=O)NCc1cn2cc(Br)ccc2n1` (stereo unspecified), the Percent Effect in experiment [1] was -0.315%; in experiment [2], 0%; in experiment [3], 8.27%; in experiment [4] it was 0.478%; in the experiment with Trypanosoma cruzi, 1.27%; in [5], 1.18%. Besides, the Percent Effect is 9.68% in [6]; -18% in the experiment filed under Homo sapiens; 5.32% in experiment [7]; 10.4% in experiment [8]; -1.5% in experiment [9].
As to `O=C(c1ccccn1)N1CCCC(c2nccn2Cc2ccncc2)C1` (stereo unspecified), the Percent Effect is -1.27% in experiment [1]; 2.74% in experiment [2]; -0.242% in experiment [3]; 0.902% in [4]; 2.94% in the experiment on Trypanosoma cruzi; 0.909% in experiment [5]. The Percent Effect in [6] was 19.7%; in the experiment filed under Homo sapiens it was 3.55%; in experiment [7], 10.8%; in experiment [8], 10%; in [9] it was -14%.
As to `Cn1ccnc1COc1ccc(CO)cc1`, the Percent Effect in experiment [1] was -1.04%; in experiment [2], 5.2%; in experiment [3] it was -1.87%; in [4], -8.74%; in the experiment on Trypanosoma cruzi, -5.06%; in experiment [5], 8.19%. The Percent Effect in experiment [6] was 6.59%; in the experiment filed under Homo sapiens, 36.8%; in experiment [7], 3.88%; in [8] it was 14.6%; in [9] it was -8.46%.
Consider `Cc1ccsc1[C@@H]1CCN(C(=O)c2cc3ccccc3[nH]2)C[C@H]1O`, for which the Percent Effect in [1] is -2.04%; in experiment [2], -1.39%; in [3] it was 0.967%; in experiment [4], -5.71%; with Trypanosoma cruzi, -6.51%; in [5], -0.442%. For the same compound, the Percent Effect in experiment [6] is 15.3%; in the experiment filed under Homo sapiens, 12.8%; in experiment [7] it was -3.16%; in [8], -2.56%; in [9], 2.93%.
Regarding `Cn1ccc(CN2CCC(COC3CCCC3)CC2)cc1=O`, the Percent Effect is -2% in [1]; -59.5% in [2]; -8.16% in experiment [3]; 2.17% in experiment [4]; 2.15% in the experiment with Trypanosoma cruzi; 3.66% in experiment [5]. Moreover, the Percent Effect in experiment [6] was 11.2%; in the experiment filed under Homo sapiens, 26.8%; in [7], -10.4%; in experiment [8], 17.7%; in experiment [9], -25.3%.
As for `Cn1c(CN2CCN(CC3CC3)CC2)nnc1C1CCC1`, the Percent Effect in experiment [1] was -8.27%; in experiment [2], 0%; in [3] it was -14%; in experiment [4], 5.49%; with Trypanosoma cruzi it was -0.392%; in [5], -1.36%. Also, the Percent Effect is 4.44% in experiment [6]; -5.43% in the experiment listed under Homo sapiens; -2.15% in [7]; 0% in [8]; -2.31% in experiment [9].
For `CC(=O)N1CCC(Cc2cnc(-c3c(C)n[nH]c3C)cn2)C1` (stereo unspecified), the Percent Effect was -5.08% in [1]; 0% in experiment [2]; 10% in experiment [3]; -2.02% in experiment [4]; 1.97% with Trypanosoma cruzi; 0.233% in experiment [5]. Moreover, the Percent Effect was 4.67% in experiment [6]; -10.8% in the experiment listed under Homo sapiens; 3.19% in experiment [7]; 1.28% in experiment [8]; 0.0811% in experiment [9].
For `CCc1cc(NCCc2ccc(O)cc2)n2nccc2n1`, the Percent Effect is -0.557% in experiment [1]; 5.48% in experiment [2]; 93.2% in experiment [3]; 6.39% in experiment [4]; 2.35% in the experiment on Trypanosoma cruzi; 25% in [5]. In addition, the Percent Effect in experiment [6] is 9.58%; in the experiment filed under Homo sapiens, 46.2%; in experiment [7] it was 3.23%; in experiment [8] it was 15%; in experiment [9] it was -4.87%.
With `NC(=O)C1(Cc2ccccc2-c2ccccc2)CCCN(CC2CC2)C1` (stereo unspecified), the Percent Effect in [1] was -0.127%; in experiment [2], 0%; in experiment [3], 8.02%; in [4], 1.63%; in the experiment on Trypanosoma cruzi, 3.15%; in experiment [5], 0.233%. Moreover, the Percent Effect in experiment [6] is 5.2%; in the experiment listed under Homo sapiens, -4.55%; in experiment [7] it was 2.13%; in [8], 3.85%; in [9], -2.97%.
In the case of `CCS(=O)(=O)N1C[C@H]2CN(Cc3cccnc3)C(=O)[C@H]2C1`, the Percent Effect in experiment [1] was -1.39%; in [2], 2.7%; in experiment [3], 0.503%; in [4], 1.84%; in the experiment on Trypanosoma cruzi it was -6.25%; in experiment [5] it was 0%. Moreover, the Percent Effect came to 10.9% in experiment [6]; 19.2% in the experiment listed under Homo sapiens; 4.95% in experiment [7]; 6.1% in [8]; 1.54% in experiment [9].

The values above are taken from ChEMBL document CHEMBL3988442, “University of Dundee, Small-Polar-MMV Screening Library” (2021).
